# From PubChem BioAssay (NCATS)
# Results filed as inconclusive are left out. Unmarked numbers belong to inactive results. Calls come from the whole dose curve; as a rule, active = well fitted cell-killing curve with a large enough effect; inconclusive = small, poorly fitted or top-dose-only effect, or effect the other way; inactive = flat fitted curve, though single readings scatter.
# Test system: CAOV3
# Assay: Primary qHTS to identify gynecologic anti-cancer compounds using libraries of approved drugs and bioactive compounds (AID 1345084); note: nearly all actives have a fitted effect of over 55% in size
# Conditions: Gynecologic cancer cell panel viability, ATPlite luminescence, 48 h; series mostly up to 57.5 µM; activity change, negative = cytotoxicity: at the top concentration
# From the text: National Center for Advancing Translational Sciences [NCATS] Assay Overview: Chemotherapeutic drug responses vary from cancer to cancer and from patient to patient. These variations could be caused by a number of factors including patient genomic background, tumor mutations, tumor heterogeneity, and aspects of drug treatment. Chemotherapeutic drug resistance is also a common issue and can lead to ineffective treatment and patient death. Here we have profiled the cell killing effects of thousands of compounds to characterize the responses in three gynecological cancers, identify cancer-selective compounds, and understand the diversity of responses to these compounds from pan-cancer suppressors to single cell line selective compounds. In this assay, we screened a 7,914 compound drug library that included approved drug and bioactive compounds in six ovarian, three cervical, and […] placental cancer cell lines using the ATPlite assay for cell viability. […] The cervical cancer cell lines included HeLa, Ca Ski, and C-33 A. The placental cancer cell lines included JEG-3. HEK 293T cells were used as the control cell line to determine the selectivity index. ATPlite is a luminescence based assay reliant on the conversion of a luciferase substrate to light in the presence of ATP. As a cytotoxic compound will suppress growth and decrease the number of cells, the concentration of ATP will decrease, and less light signal will be detected in the well.
# Assay Protocol Summary: 1,000 cells in 4 uL of media were dispensed into white, solid bottom 1536-well plates using a Multidrop Combi (Thermo Scientific). The Assay plates were incubated for 16 hours at 37 C with 5% CO2 in assay plates, followed by the addition of 23 nL of DMSO or drug dissolved in DMSO. Each compound was assayed in five concentrations (0.092, 0.46, 2.3, 11.5, and 57.5 uM), using the automated Wako 1536 Pin Tool workstation and incubated at 37 C with 5% CO2 48 hours. 4 uL of ATPlite, the ATP monitoring reagent, was then added to the each well of the assay plates using the Multidrop Combi reagent dispenser followed by incubation for 15 minutes at room temperature. The resulting luminescence was measured using the ViewLux plate reader.
# % is set by controls: 0 for no effect and ±100 for the full control effect.
row,SMILES,"activity change, negative = cytotoxicity"
1,O=C(O[C@H]1[C@@H]2C[C@@H]3OC[C@](O)([C@@H]1Cl)[C@H]2C(O[C@@H]1O[C@H](CO)[C@@H](O)[C@H](O)[C@H]1O)O3)c1ccc(O)c(O)c1 (stereo not given in full),-12.3% [at 25.3 µM]
2,O=C(O)Cc1ccc2oc(-c3ccc(NC(=O)/C=C/c4ccc(Br)cc4)c(F)c3)nc2c1,18.2%
3,O=C(Nc1ccn[nH]1)c1c(F)cccc1F,9.74%
4,C/C=C1\[C@H](O[C@@H]2O[C@H](CO)[C@@H](O)[C@H](O)[C@H]2O)OC=C(C(=O)OC)[C@H]1CC(=O)O,-6.84% [at 25.3 µM]
5,C/C1=C\[C@H]2OC(=O)[C@@H](C)[C@@H]2CC/C(C(=O)O)=C/CC1,-8.09%
6,Cc1ccccc1CN1C2=NCCN2C(=O)C2=C1CCN(Cc1ccccc1)C2,15.7%
7,COCC1OC(OC(C)(C)C2CCC3(C)C=C(C4CCC5C4(C)CC(O)C4OC(C(C)(C)OC6OC(CO)C(O)C(O)C6NC(C)=O)CCC45C)CCC3O2)C(NC(C)=O)C(O)C1O (stereo not given),-5.9% [at 11.6 µM]
8,CCC(Nc1ncnc2nc[nH]c12)c1nc2cccc(F)c2c(=O)n1-c1ccccc1 (stereo not given),-23.3%
9,CCC(CC)C(=O)Nc1sc2c(c1C#N)CCC(C(C)(C)CC)C2 (stereo not given),22.7%
10,C=C1C[C@]23C[C@H]1[C@@H](O)C[C@H]2[C@@]12C=C[C@H](O)[C@@](C)(C(=O)O1)[C@H]2[C@@H]3C(=O)O,13.3% [at 38.5 µM]
11,CC1CCC2(C(=O)O)CCC3(C)C(=CCC4C5(C)CCC(OC(=O)/C=C/c6ccccc6)C(C)(C)C5CCC43C)C2C1C (stereo not given),2.04% [at 25.3 µM]
12,CC1OC2OC(=O)C3(C)CC4=C(CO)C5=C(CC(=O)C4(C)C(C1=O)C23)C(C)(C)OC(=O)C5 (stereo not given),21.7% [at 25.3 µM]
13,CC1OC(OC2C(O)C(OC3CCC4(C)C(CCC5(C)C4CC=C4C6CC(C)(COC7OC(CO)C(O)C(O)C7O)CC(O)C6(C)CCC45C)C3(C)C)OC(C(=O)O)C2O)C(O)C(O)C1OC1OCC(O)C(O)C1O (stereo not given),-0.364% [at 11.6 µM]
14,C=C[C@]1(C)C=C2CCC3C(C)(CCC[C@@]3(C)C(=O)O)C2CC1 (stereo not given in full),4.83% [at 38.5 µM]
15,O=C(/C=C/c1ccccc1)OC[C@]12O[C@H]1[C@@H](O)[C@@H]1C=CO[C@@H](O[C@@H]3O[C@H](CO)[C@@H](O)[C@H](O)[C@H]3O)[C@@H]12,3.05% [at 25.3 µM]
16,CCOc1ccc2nc(SCCN3CCOCC3)[nH]c2c1,21.4%
17,COC1CC(O[C@H]2CC[C@@]3(C)C(CCC4C3[C@H](OC(C)=O)[C@@H](OC(=O)/C=C/c3ccccc3)[C@]3(C)C(C(C)=O)CC[C@]43O)C2)OC(C)C1OC1CC(OC)C(OC2CC(OC)C(OC3OC(C)C(OC4OC(CO)C(O)C(O)C4O)C(OC)C3O)C(C)O2)C(C)O1 (stereo not given in full),6.87% [at 6.55 µM]
18,CC1(C)CC2C(O)c3cocc3CC(C)(O)C2C1 (stereo not given),26.8%
19,O=C1C=CC(O)(/C=C/C(=O)OC[C@H]2O[C@@H](Oc3ccc(O)cc3)[C@H](O)[C@@H](O)[C@@H]2O)C=C1,14.9% [at 25.3 µM]
20,Cc1cc(C)c2c(N)c(C(=O)NCc3ccc(Cl)cc3)sc2n1,1.25%

row,SMILES,"activity change, negative = cytotoxicity"
1,C=C1C(=O)O[C@@H]2C[C@H](C)[C@@]3(O)C=C(C(C)=O)[C@]4(CC3C[C@H]12)C(=O)O[C@H]1C[C@@H](C)C(CCC(C)=O)=CC[C@H]14 (stereo not given in full),6.08% [at 25.3 µM]
2,C/C=C(\C)C(=O)O[C@@H]1CC2[C@@H](CC=C3C[C@@H](O[C@H]4C[C@H](OC)[C@H](O[C@H]5C[C@H](OC)[C@H](O[C@@H]6O[C@H](C)[C@@H](O[C@H]7C[C@H](OC)[C@H](O[C@@H]8O[C@H](CO)[C@@H](O)[C@H](O)[C@H]8O)[C@@H](C)O7)[C@H](OC)[C@H]6O)[C@@H](C)O5)[C@@H](C)O4)CC[C@@]32C)[C@@]2(O)CC[C@H](C(C)=O)[C@@]12C (stereo not given in full),9.95% [at 6.55 µM]
3,COC(=O)CCC(=O)OC[C@]1(C)CCC[C@@]2(C)C3CC[C@]4(C)C=CC3(CCC12)C4 (stereo not given in full),-7.44% [at 25.3 µM]
4,C=C(C)C(=O)OC1CC2(C)OC(=CC2=O)C(=C)CC2OC(=O)C(COC)C12 (stereo not given),-26.6% [at 38.5 µM]
5,C=CC1C(OC2OC(CO)C(O)C(O)C2O)OC=C(C(=O)OC)C1CC(=O)OCC1C(C)C(O)CC1C(CO)COC(=O)CC1C(C(=O)O)=COC(OC2OC(CO)C(O)C(O)C2O)/C1=C\C (stereo not given),12.7% [at 11.6 µM]
6,CC1(C)CCCC2(C)C(CO)C(CO)=CCC12 (stereo not given),-2.59%
7,CC(C)C(C#N)O[C@@H]1O[C@H](CO[C@@H]2O[C@@H](C)[C@H](O)[C@@H](O)[C@H]2O)[C@@H](O)[C@H](O)[C@H]1O (stereo not given in full),-29% [at 25.3 µM]
8,COC(=O)CCc1cc2ccoc2c(OC)c1O[C@@H]1O[C@H](CO)[C@@H](O)[C@H](O)[C@H]1O,27.3% [at 25.3 µM]
9,CC1=C(C(=O)OCc2ccccc2)C(c2ccc(-c3ccccc3)cc2)NC(=O)N1CCCCCC(=O)O (stereo not given),-0.304%
10,CN(C)CCn1cc(S(=O)(=O)c2cccc(F)c2)c2cccnc21,11.2%
11,COC(=O)c1cc(OC)cc(OC)c1C(=O)c1c(OC)cc2c(c1O)C1CCCC(C)(O2)O1 (stereo not given),-0.655% [at 25.3 µM]
12,CC1=CC(=O)C2(OC3OC(C)C(O)C(OC(=O)/C=C/c4ccccc4)C3O)C=COC(OC3OC(CO)C(O)C(O)C3O)C12 (stereo not given),-4.59% [at 25.3 µM]
13,C[C@H](C/C=C/C(C)(C)O)[C@H]1CC[C@@]2(C)[C@@H]3[C@@H](O[C@@H]4O[C@H](CO)[C@@H](O)[C@H](O)[C@H]4O)C=C4C(CC[C@H](O)C4(C)C)[C@]3(C=O)CC[C@]12C (stereo not given in full),15.2% [at 25.3 µM]
14,COc1ccc(F)cc1-c1cc(NC(=O)[C@@H]2CCCNC2)ncc1Cl,-40.1%
15,O=C(O)/C=C/c1cc2c(cc1O[C@@H]1O[C@H](CO)[C@@H](O)[C@H](O)[C@H]1O)OCO2,16.9% [at 38.5 µM]
16,CO[C@H]1/C=C/C=C/C=C/C[C@H](OC(=O)[C@@H](C)NC(=O)C2CCCCC2)[C@H](C)[C@@H](O)/C(C)=C/CCc2cc(O)cc(c2)NC(=O)C1,-28.5% [at 25.3 µM]
17,CC1(C)CCCC2(C)C1CC(=O)C13CC(CCC12)C(O)(CO)C3 (stereo not given),1.16% [at 38.5 µM]
18,C[C@@H]1O[C@@H](O[C@@H]2[C@@H](O[C@@H]3O[C@@H](C)[C@H](O[C@@H]4OC[C@H](O)[C@H](O[C@@H]5OC[C@@H](O)[C@H](O)[C@H]5O)[C@H]4O)[C@@H](O[C@@H]4OC[C@](O)(CO)[C@H]4O)[C@H]3O)[C@H](OC(=O)[C@]34CCC(C)(C)C[C@H]3C3=CCC5[C@@]6(C)C[C@H](O)[C@H](O[C@@H]7O[C@H](CO[C@@H]8OC[C@H](O)[C@H](O)[C@H]8O)[C@@H](O)[C@H](O)[C@H]7O)C(C)(C)C6CC[C@@]5(C)[C@]3(C)C[C@H]4O)OC[C@H]2O)[C@H](O)[C@H](O)[C@H]1O (stereo not given in full),6.96% [at 6.55 µM]
19,COc1c2c(c(C)c3c1C(=O)OC3)OC1(C)CC(O)C34OC(OC)(OC3(C)C)C(O)CC4(C)C1C2 (stereo not given),1.57% [at 25.3 µM]
20,CC(=O)O[C@H]1C[C@@](O)(C(C)C)C2[C@@H](OC(=O)c3ccc(O)cc3)C[C@@]3(C)O[C@H]3C[C@]21C (stereo not given in full),21% [at 25.3 µM]
